Measured values as given in PubChem BioAssay (NCI).
The panel holds about 79,000 compounds, 15% with a hit somewhere; the sample as a whole holds those more often. Unmarked numbers belong to inactive results. Calls of active or inactive are those of the source. No stated cut-off is given here; in the data, active means growth inhibition above about 70%; inactive means the rest.

Legend:
[1] = NCI Yeast Anticancer Drug Screen. Data for the rad50 strain (AID 155);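 further: 0% = growth of vehicle-only cultures of the same strain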; conditions: S. cerevisiae rad50 strain growth inhibition, stronger effect = higher value
Outline: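 A DNA repair-deficient yeast mutant serves as the test organism; compound-induced growth inhibition is calculated against vehicle-treated cells.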

[2] = NCI Yeast Anticancer Drug Screen. Data for the mec2-1 strain (AID 157); conditions: S. cerevisiae mec2-1 strain, stronger effect = higher value
Outline: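 Strain: mec2-1 (DNA repair/cell cycle alteration). Compound exposure, then growth measured; inhibition expressed relative to vehicle.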

[3] = NCI Yeast Anticancer Drug Screen. Data for the sgs1 mgt1 strain (AID 161);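 further: 0% = growth of cultures given vehicle only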; conditions: S. cerevisiae sgs1 mgt1 strain, stronger effect = higher value
Outline: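 Read-out: growth inhibition vs vehicle controls. Cells: mutant yeast strain deficient in DNA damage repair.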

[4] = NCI Yeast Anticancer Drug Screen. Data for the cln2 rad14 strain (AID 165);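 further: 0% = growth equal to vehicle treated cultures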; conditions: S. cerevisiae cln2 rad14 strain, stronger effect = higher value
Outline: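 Compounds are applied to the cln2 rad14 yeast strain, and growth is then compared with that of vehicle-treated cultures to give inhibition.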

[5] = NCI Yeast Anticancer Drug Screen. Data for the bub3 strain (AID 167); conditions: S. cerevisiae bub3 mutant strain, stronger effect = higher value
Outline: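 Inhibition values come from growth of compound-treated mutant yeast normalised to vehicle-treated controls.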

[6] = NCI Yeast Anticancer Drug Screen. Data for the mlh1 rad18 strain (AID 175); conditions: S. cerevisiae mlh1 rad18 strain growth inhibition, stronger effect = higher value
Outline: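 Read-out is yeast growth inhibition, calculated against vehicle-only controls. The compound was applied to a strain engineered with DNA damage repair alterations.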

[7] = at 5.0 µM (retest, dose inferred, filed as 0.5)
[8] = at 50.0 µM (retest, dose inferred, filed as 5.0)

Row | Compound | growth inhibition [1, 7] [%] | growth inhibition [1, 8] | growth inhibition ([1]; at 50.0 µM) | growth inhibition [2, 7] [%] | growth inhibition [2, 8] | growth inhibition ([2]; at 50.0 µM) | growth inhibition [3, 7] [%] | growth inhibition [3, 8] | growth inhibition ([3]; at 50.0 µM) | growth inhibition [4, 7] [%] | growth inhibition [4, 8] | growth inhibition ([4]; at 50.0 µM) | growth inhibition [5, 7] [%] | growth inhibition [5, 8] | growth inhibition ([5]; at 50.0 µM) | growth inhibition [6, 7] | growth inhibition [6, 8] | growth inhibition ([6]; at 50.0 µM)
1 | O=C(CSc1nnc(Cc2ccccc2)o1)Nc1ccc(Cl)cc1[N+](=O)[O-] | 1 | 56% | 83% (active) | -13 | 57% | 50.3% | 4 | 49% | 76.5% (active) | 10 | 51% | 21.8% | -10 | 64% | 15.1% | 4% | 53% | 83.8% (active)
2 | Cc1cc(Cc2cccc(Cl)c2)ccc1O | -8 | 99% (active) | 99.5% (active) | -34 | 99% (active) | 99.7% (active) | -2 | 99% (active) | 99.3% (active) | -21 | 99% (active) | 99.4% (active) | -20 | 99% (active) | 99.6% (active) | -8% | 99% (active) | 99.5% (active)
3 | O=[N+]([O-])c1ccc(S(=O)(=O)C/C=C/CCl)c([N+](=O)[O-])c1 | 54 | 99% (active) | 99.2% (active) | 34 | 100% (active) | 99.6% (active) | 43 | 99% (active) | 99.5% (active) | 20 | 99% (active) | 99.5% (active) | 37 | 99% (active) | 99.4% (active) | 71% (active) | 99% (active) | 99.5% (active)
4 | CCCCCCCCCCOC(=O)Nc1ccc(C)c(NC(=O)OCCCCCCCCCC)c1 | 0 | 1% | 27.4% | 1 | -3% | 13.4% | 3 | -13% | 16.8% | 2 | -13% | 23.1% | 0 | -1% | 55.2% | -1% | -3% | 24.6%
5 | O=[N+]([O-])c1ccc(SC(=S)N2CCCCC2)c([N+](=O)[O-])c1 | 21 | 98% (active) | 98.4% (active) | 16 | 98% (active) | 99% (active) | 15 | 99% (active) | 99.2% (active) | 0 | 92% (active) | 98.4% (active) | 10 | 98% (active) | 98.8% (active) | 21% | 98% (active) | 98.9% (active)
6 | O=C1CSC(=S)N1Cc1ccccc1Cl | 15 | 93% (active) | 98.9% (active) | 6 | 97% (active) | 96.2% (active) | 11 | 98% (active) | 97.9% (active) | 2 | 81% (active) | 97.3% (active) | -1 | 94% (active) | 95.2% (active) | 11% | 98% (active) | 99% (active)
7 | CCc1[nH]c2ccccc2c1N1C(=O)CC2(CCN(Cc3ccccc3)CC2)CC1=O | -4 | 1% | 32.1% | 1 | 25% | 6.25% | -75 | 23% | 32.4% | -1 | 2% | 3.7% | -6 | 8% | 35.5% | -6% | 10% | 19.7%
8 | NC1OC(COC(=O)c2ccccc2)C(O)C(OC(=O)c2ccccc2)C1OC(=O)c1ccccc1 (stereo unspecified) | 0 | 97% (active) | 97% (active) | 2 | 98% (active) | 96.8% (active) | 11 | 98% (active) | 97.7% (active) | 11 | 97% (active) | 95.3% (active) | -1 | 98% (active) | 93.8% (active) | 4% | 97% (active) | 95.8% (active)
9 | C[N+](C)(C)CC(=O)N/N=C/c1oc(-c2c(O)ccc3ccccc23)c(-c2c(O)ccc3ccccc23)c1[N+](=O)[O-] | 57 | 57% | 90% (active) | 47 | 47% | 90.6% (active) | 51 | 51% | 90.2% (active) | 13 | 13% | 80.9% (active) | 44 | 44% | 84.4% (active) | 58% | 58% | 84.2% (active)
10 | CCCCCCCCCCCCCCCCCCNC(=S)/N=C/c1c(O)cc(C)oc1=O | 1 | 15% | 16.1% | 8 | 38% | -13.7% | -15 | 8% | 57% | 7 | -13% | -30.1% | -2 | -8% | 18.9% | 10% | 29% | 15.9%
11 | C(=C\N1CCCCC1)/c1nnnn1-c1ccccc1 | -23 | 6% | 34.5% | -18 | -21% | 54.1% | -31 | -18% | 71.9% (active) | -17 | -22% | 11.8% | -29 | -31% | 54.6% | -4% | 1% | 72.7% (active)
12 | Cc1cc(N(CCOS(C)(=O)=O)CCOS(C)(=O)=O)ccc1C=Nc1ccc(-c2csc(-c3ccc(Br)cc3)n2)cc1 | 49 | 91% (active) | 95.5% (active) | 47 | 95% (active) | 94.2% (active) | 48 | 95% (active) | 81.9% (active) | 37 | 88% (active) | 89.5% (active) | 11 | 85% (active) | 76.9% (active) | 88% (active) | 96% (active) | 96.7% (active)
13 | CCCCCCCCCCN | 1 | 51% | 65.8% | -1 | 13% | 34.6% | 7 | 36% | 71% (active) | 6 | 19% | 42.2% | 7 | 30% | 47.2% | 6% | 36% | 46.8%
14 | C/C(=N/NC(N)=S)C(CN1CCOCC1)C(C1=C(O)c2ccccc2OC1)c1ccccc1 (stereo unspecified) | 26 | 26% | 75% (active) | 28 | 28% | 71.8% (active) | 24 | 24% | 80.9% (active) | 6 | 6% | 75.4% (active) | 24 | 24% | 71% (active) | 26% | 26% | 77.7% (active)
15 | CC(O)CC(O)CC1CCCO1 (stereo unspecified) | 5 | 22% | 39.2% | 1 | 9% | 35.6% | 1 | 4% | 25.2% | 2 | 9% | 33.1% | 3 | 19% | 82.7% (active) | 3% | 8% | 41.2%
16 | CCN(CC)CCC(=O)c1ccc(Oc2ccc(C)cc2)cc1 | 13 | 71% (active) | 29.9% | 6 | 36% | 40.2% | 24 | 75% (active) | 58% | 15 | 93% (active) | 24.9% | 18 | 89% (active) | 67% | 22% | 81% (active) | 53.1%
17 | CCCCC(CCc1ccccc1[N+](=O)[O-])(C(C)=O)C(=O)OCC (stereo unspecified) | 4 | -15% | 61% | 4 | -3% | 15.7% | -3 | 14% | 33.6% | 1 | -11% | -12.2% | 15 | 38% | 80.5% (active) | 5% | 3% | 58.8%
